Experimental data published in PubChem BioAssay AID624300 (Southern Research Specialized Biocontainment Screening …, 2012).
Among all 2,400 compounds or so, about 360 (15%) were called active.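 The calls were made as follows: active = viability falls under 70% at one or more tested concentrations, taken as toxicity; inactive = viability stays over 70% at every dose.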 A selection follows. Results with a measured potency or affinity are listed apart.

Assay: HeLa cell cytotoxicity, dose response, cytotoxicity control for MgcRacGAP inhibitor project (AID 624300)
Details: CellTiter-Glo luminescence, 24 h; series mostly up to 100 µM
With `Cc1cc(-c2n[nH]c(=S)n2/N=C/c2cccc(O)c2)n[nH]1` the outcome was “inactive”.
In the case of `COc1ccc(NC2CCCN(C(=O)c3cccc(N4CCNC4=O)c3)C2)cc1` (stereo not given), the outcome is reported as “inactive”.
With `COc1cccc(Oc2cn[nH]c2-c2ccc(O)cc2O)c1` the outcome was “inactive”.
For `COc1ccc(Oc2c(-c3ccc(O)cc3O)n[nH]c2C)cc1`, the outcome was “inactive”.
In the case of `CC1=NN(C(N)=S)C(=O)C1N=Nc1ccc(O)cc1` (stereo not given), the outcome is reported as “inactive”.
With `O=C(O)c1ccc2c(c1)[C@@H]1C=CC[C@@H]1[C@H](c1ccccn1)N2` the outcome was “inactive”.
With `CCN(CC)c1ccc(NC(=O)CNCc2ccccc2Cl)c(C)c1` the outcome was “inactive”.
For `COc1ccc(CNc2ncc(-c3ccc(F)cc3)n2C)cc1OC`, the outcome was “inactive”.
For `COc1ccc(CNc2ncc(-c3ccccc3)n2C)c(OC)c1OC`, the outcome was “inactive”.
In the case of `CCN1C(=O)c2ccc(C(=O)Nc3ccc(O)cc3C)cc2C1=O`, the outcome is reported as “inactive”.
In the case of `CCn1nc(CC(C)C)cc1C(=O)N1CCCC(Nc2ccc(OC)cc2)C1` (stereo not given), the outcome is reported as “inactive”.
With `CC(C)NCC(=O)Nc1c2c(nc3ccccc13)CCC2` the outcome was “inactive”.
For `CN1CCc2c1nc1ccccc1c2NC(=O)CN1CCCC1`, the outcome was “inactive”.
In the case of `Cc1sc2c3ccsc3ccc2[n+]1C`, the outcome is reported as “inactive”.
With `CC(C)(C)N(Cc1ccc2c(c1)OCO2)C(=O)/C=C\S(=O)c1ccccc1` (stereo not given) the outcome was “inactive”.
With `COc1ccc(C2NC(=O)C(C#N)=C(S)N2c2cccc(C)c2)cc1OC` (stereo not given) the outcome was “inactive”.
In the case of `CN(C)CCO/N=C(\c1ccc(Br)cc1)c1cccnc1`, the outcome is reported as “inactive”.
With `COC(=O)c1ccc(NCc2c(O)ccc(O)c2Br)cc1Cl` the outcome was “inactive”.
With `COC(=O)c1ccc(C(=O)OCCCc2nc3ccc(N)cc3[nH]2)cc1` the outcome was “inactive”.
In the case of `CCOC(=O)c1[nH]c2ccccc2c1NC(=S)Nc1cccc(C)c1C`, the outcome is reported as “inactive”.
In the case of `Cc1ccc(-c2n[nH]c(=S)n2/N=C/c2ccc(C(=O)O)cc2)cc1`, the outcome is reported as “inactive”.
For `COc1ccc2cc(OCC(=O)NNC(=O)Nc3ccc(F)cc3)ccc2c1`, the outcome was “inactive”.
In the case of `Oc1ccc(CCc2ccccn2)cc1`, the outcome is reported as “inactive”.
For `CC(=O)NC(Cc1ccccc1)C(=O)Oc1ccc2ccccc2c1` (stereo not given), the outcome was “inactive”.
With `CN1C(=O)/C(=C/C=C2/CCCN2C)N(C)C1=S` the outcome was “inactive”.
For `Cc1nc(Nc2ccc(O)cc2)c2c3c(sc2n1)CCCC3`, the outcome was “inactive”.
For `Oc1ccc(Nc2ncnc3ccccc23)cc1`, the outcome was “inactive”.
In the case of `Cc1cccc(Nc2c(-c3ccc(O)cc3)nc3ncccn23)c1`, the outcome is reported as “inactive”.
For `COc1ccc(/C=N/N2CCN(C)CC2)cc1O`, the outcome was “inactive”.
For `CC1=NOC(=O)/C1=C\c1ccc(-c2ccc(Cl)c(C(=O)O)c2)o1`, the outcome was “inactive”.
For `O=c1nc2s/c(=C\c3ccc(-c4ccccc4[N+](=O)[O-])o3)c(=O)n2nc1-c1ccccc1`, the outcome was “inactive”.
With `C=CCn1c(SCC(=O)Nc2ccc(N(C)C)cc2)nnc1-c1cccc(C)c1` the outcome was “inactive”.
With `COc1ccc(NC2CCCN(C(=O)CCC3=NNC(=O)CC3)C2)cc1` (stereo not given) the outcome was “inactive”.
In the case of `COc1ccc(N2CCN(S(=O)(=O)c3c(C)nc4scc(C)n4c3=O)CC2)cc1`, the outcome is reported as “inactive”.
For `N/N=C(\Cc1cscn1)c1ccc(O)cc1O`, the outcome was “inactive”.
In the case of `O=C(CN1CCN(c2ccc(O)cc2)CC1)Nc1ccc2c(c1)OCCCO2`, the outcome is reported as “inactive”.
With `Nc1nc2c(s1)CCc1ccccc1-2` the outcome was “inactive”.
For `COc1ccc2c(C)cc3n[nH]c(=S)n3c2c1`, the outcome was “inactive”.
For `NNc1ccc([N+](=O)[O-])c2[nH][nH]c(=O)c12`, the outcome was “inactive”.
For `Oc1ccc(C=NNc2nc3ccccc3s2)c(O)c1`, the outcome was “inactive”.
With `COc1ccc(-c2cnnc(N/N=C/c3ccc(O)c(O)c3)n2)cc1` the outcome was “inactive”.
For `COc1cc(/C=N/Nc2cc(C)nc(NS(=O)(=O)c3ccccc3)n2)ccc1O`, the outcome was “inactive”.
With `CN(C)c1ccc(/C=N\Nc2ccccn2)cc1` the outcome was “inactive”.
In the case of `CCN(CC)c1ccc(/C=N/Nc2nc(C)cc(C)n2)c(O)c1`, the outcome is reported as “inactive”.
With `Cc1nc2ccccc2nc1N/N=C/c1ccc(O)cc1` the outcome was “inactive”.
In the case of `COc1ccc(NCc2ccsc2)cc1`, the outcome is reported as “inactive”.
For `COc1ccc(NC2CCCN(C(=O)CN3CCOC3=O)C2)cc1` (stereo not given), the outcome was “inactive”.
In the case of `CC1(C)CC(=O)C(C=Nc2ccc(N)cc2)=C(O)C1`, the outcome is reported as “inactive”.
In the case of `COc1cc(/C=C/C(=O)OCC(=O)N2CC3(C)CC2CC(C)(C)C3)ccc1O` (stereo not given), the outcome is reported as “inactive”.
With `Cn1c(=O)[nH]c(=O)c2c1[nH]c(=S)n2CCCc1ccccc1` the outcome was “inactive”.
In the case of `Cn1c(=O)c2[nH]c(=S)n(Cc3ccccc3)c2n(C)c1=O`, the outcome is reported as “inactive”.
In the case of `CN(C)c1ccc(NC(=S)NCC2CCCO2)cc1` (stereo not given), the outcome is reported as “inactive”.
For `Cc1sc2ccc3sccc3c2[n+]1C`, the outcome was “inactive”.
With `Cc1cc(N(C)C)ccc1N=Nc1ccc(N)cc1` the outcome was “inactive”.
For `O=C(CN1CCN(c2ncccn2)CC1)N1CCCC1`, the outcome was “inactive”.
For `CC(C)c1nc(SCC(=O)Nc2ccc(N(C)C)cc2)c2ccccc2n1`, the outcome was “inactive”.
With `Cc1nc2ccc(C(=O)Nc3ccc(N(C)C)cc3)cc2s1` the outcome was “inactive”.
In the case of `CCn1c(SCC(=O)Nc2ccc(N(C)C)cc2)nnc1-c1cccc(C)c1`, the outcome is reported as “inactive”.
With `Cc1ccccc1SCC(=O)OCC(=O)Nc1ccc(N(C)C)cc1` the outcome was “inactive”.
With `COc1cc(/C=N/NC(=O)CNc2n[nH]c(=O)[nH]c2=O)ccc1O` the outcome was “inactive”.
With `CSc1ccc(CN2CCC(N3CC(C)OC(C)C3)CC2)cc1` (stereo not given) the outcome was “inactive”.
In the case of `C=CCn1c(SCC(=O)c2ccc(O)c(O)c2)nnc1-c1cccc(OC)c1`, the outcome is reported as “inactive”.
In the case of `CCn1c(CSc2nc3ccccc3s2)nnc1SCC(=O)c1ccc(O)c(O)c1`, the outcome is reported as “inactive”.
For `CN(C)c1ccc(NS(=O)(=O)c2ccc(Cl)cc2)cc1`, the outcome was “inactive”.
For `CS(=O)(=O)N1CCN(C2C3CC4CC(C3)CC2C4)CC1` (stereo not given), the outcome was “inactive”.
With `COc1cc(/C=N/NC(=O)c2ccc(-n3cccc3)cc2)ccc1O` the outcome was “inactive”.
In the case of `O=C(N/N=C/c1ccc(O)cc1)c1cccc(C(F)(F)F)c1`, the outcome is reported as “inactive”.
For `Fc1ccc(CN2CCN(C(c3ccccc3)c3ccccc3)CC2)cc1`, the outcome was “inactive”.
For `COc1cc(/C=N\NC(=O)c2ccc(Cn3nc([N+](=O)[O-])c(Cl)c3C)o2)ccc1O`, the outcome was “inactive”.
For `O=C(O)c1cc(N2C(=O)C=CC2=O)cc(N2C(=O)C=CC2=O)c1`, the outcome was “inactive”.
In the case of `Oc1ccc2c(ccc3[nH]cnc32)c1`, the outcome is reported as “inactive”.
In the case of `Nc1ccc2[nH]c(=S)[nH]c2c1`, the outcome is reported as “inactive”.
With `Cc1ccc(Nc2n[nH]c(=S)s2)cc1` the outcome was “inactive”.
In the case of `COc1ccc(N2CCN(c3ccc(C(N)=O)cc3[N+](=O)[O-])CC2)cc1`, the outcome is reported as “inactive”.
For `Cc1sc2ncnc(N(C)CCc3ccccn3)c2c1C`, the outcome was “inactive”.
